# Shown are actives, neighbours in structure and some others; about 10% of the full set was active somewhere.
# hNpr1 antagonist = Natriuretic polypeptide receptor (hNpr1) antagonism - Primary qHTS. Atrial natriuretic peptide receptor 1 (Homo sapiens), P16066. HEK293 hNpr1 GloSensor cGMP, ANP-stimulated luminescence. Potency, µM (top dose mostly 46.3 µM), for the others: at the highest dose activity change, negative = inhibition, hits mostly inhibitors. 76,000 tested, 1.6% active; calls by dose curve; further: nearly all actives have a fitted effect of over 60% in size
#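 HEK293 cells stably expressing human Npr1 and cGMP GloSensor pGS-40F, loaded 2 h with 2% GloSensor reagent, given compound 30 min at room temperature. Luminescence read before and 20 min after 0.1 nM hNppA.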
# GPT2 inhibitor = Primary qHTS assay for inhibitors of Glutamate pyruvate transaminase 2 (GPT2); Potency, µM (titrated, usually from 57.7 µM), inactives show top-dose activity change, negative = inhibition, most hits filed as inhibitors; Recombinant GPT2, coupled pyruvate oxidase/HRP Amplex Red fluorescence; Alanine aminotransferase 2 (Homo sapiens), Q8TD30; 100,000 tested, 0.25% active; AID 1671188, 2021; further: nearly all actives have a fitted effect of over 60% in size
#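 GPT2 10ng/uL, a-KG 250uM, L-Ala 2mM, HEPES pH7.5 + 0.0001% Tween; 30 min RT. Then Amplex mix (PO/HRP/ThPP), 30 min RT dark, fluorescence. AOA 50uM used as positive control.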
# 3T3 cytotox = Cytotoxic Profiling in NIH 3T3 Cell Line of Diverse Libraries Using Quantitative High-Throughput Screening | AID 1345082, 2018 | NIH 3T3 viability, CellTiter-Glo ATP luminescence, 48-72 h | Potency, µM (titrated, usually from 96.7 µM), for inactives: top-dose activity change, negative = cytotoxicity, hits mostly inhibitors | 94,000 tested, 4.3% active; further: nearly all actives have a fitted effect of over 55% in size
#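 Cytotoxicity is measured as loss of cellular ATP: NIH 3T3 cells (400/well) are exposed to compound for 48 or 72 hr at 37 °C, then CellTiter-Glo luminescence is imaged after 10 min at room temperature.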
# HEK293 tox = Cytotoxic Profiling in HEK 293 Cell Line of Diverse Libraries Using Quantitative High-Throughput Screening; HEK 293 viability, ATP luminescence (CellTiter-Glo), 48-72 h; 94,000 tested, 6.6% active; AID 1345083, 2018; Potency, µM (highest dose often 115 µM), without a hit: at the top dose activity change, negative = cytotoxicity, usual class: inhibitors; further: nearly all actives have a fitted effect of over 60% in size
#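 Read-out: CellTiter-Glo ATP luminescence. Cells: HEK 293, 250 cells/well. Exposure: 48 or 72 hr, 37 degree Celsius.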
# FLuc inh = Firefly luciferase inhibition profiling of diverse chemical library using quantitative high-throughput screening | purified P. pyralis luciferase, luminescence, biochemical | Potency, µM (titrated, usually from 115 µM), usual class: inhibitors | 76,000 tested, 2.5% active | AID 1347043, 2019; further: nearly all actives have a fitted effect of over 65% in size
#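 Purified 10nM P. pyralis luciferase with 10uM D-luciferin and 10uM ATP in 50mM Tris acetate pH 7.5, 10mM Mg acetate, 0.01% Tween-20, 0.05% BSA. qHTS titration; luminescence read by CCD imager.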
# Starred values were filed as active, the others as inactive; i = inactive; ? = inconclusive; nt = no result shown; [ ] = dose if it differs, or a comment. Unless noted, the call rests on the fitted dose curve; in most records, active means well fitted curve in the direction sought with a large enough effect; inconclusive means small, poorly fitted or top-dose-only effect, or another doubt; inactive means no such curve, though single readings can be large; an effect the other way counts as inactive or inconclusive. On the % scale 0 is the no-effect control and ±100 the full control effect; potency means the concentration at half of the fitted maximal effect.
SMILES,hNpr1 antagonist,GPT2 inhibitor,3T3 cytotox,HEK293 tox,FLuc inh
CCn1cnnc1CC1CCCN(S(=O)(=O)c2ccc(OC)cc2)C1 (configuration not stated),nt,-0.6%,-23.3%,-22.8%,nt
COc1ccc(CC(=O)N[C@H]2C[C@@H](c3nc(-c4ccc5ccccc5c4)no3)N(C)C2)cc1,-16.1%,i,-4.8%,-12.8%,39.8µM*
COc1ccc(N2CCN(C(=O)C3CC(=O)N(c4n[nH]c5cccc(F)c45)C3)CC2)cc1 (configuration not stated),-15.4%,?,-14.4%,39.8µM*,i
O=C(C[C@H]1NC(=O)c2ccccc2NC1=O)Nc1ccncc1,3.7%,i,i,-4.3%,i
CC(C)c1ccc(CC(=O)N2CCCc3ncc(C(=O)Nc4ccn(C)n4)cc32)cc1,-1.8%[70.6 µM],-6.1%[88.5 µM],?,89.1µM*,i
c1ccc(Nc2cc3c(cn2)CN(Cc2cccs2)CCN3)cc1,-19.4%[70.6 µM],?,50.1µM*,50.1µM*,?
CCOCCOC1CCN(C(=O)c2cccc3[nH]ccc23)CC1,-1.3%,i,i,-1.6%,35.5µM*
O=C(c1cccs1)N1CCc2[nH]nc(-c3cccc(F)c3)c2C1,-13.1%,-4.2%,?,28.2µM*,i
Cc1cc(=O)n(CC(=O)Nc2ccc(Br)cc2)c(N2CCC(C)CC2)n1,?,i,?,39.8µM*,i
COc1ccccc1CN1Cc2cc(NC(=O)c3ccc(Cl)cc3)ccc2OC(C)C1=O (configuration not stated),-4.5%,i,?,25.1µM*,i
Cn1c(=O)cc(C(=O)NC2CCCc3c2[nH]c2ccc(Cl)cc32)c2ccccc21 (configuration not stated),-0.3%,i,?,31.6µM*,i
O=C(c1ccccc1Cl)N1CCN(c2cc(-c3ccccc3)[nH]n2)CC1,-12.9%,?,?,20µM*,i
Cc1cccc(-c2cccc(CN3CCC(NC(=O)C(C)(C)C)CC3)c2)c1,nt,-2.7%,?,44.7µM*,nt
Cc1ccc(NC(=O)N2CC(c3nnc(-c4ccncc4)o3)C3(CCOCC3)C2)cc1C (configuration not stated),-6.7%,i,-24.3%,3.6%,i
CC(C)(C)c1cc(C[C@@H]2C[C@H](NS(C)(=O)=O)C2(C)C)no1,-2.3%[70.6 µM],-9.1%[88.5 µM],-14.6%[174 µM],?,i
COc1ccc(-c2ccc3ncc(Nc4ccc(OC)c(OC)c4)n3n2)cn1,-14.8%[70.6 µM],-14.0%[88.5 µM],?,?,?
CN1CCCN(C(=O)C2CCCCc3nnc(-c4ccccc4)n32)CC1 (configuration not stated),nt,-4.4%,?,-4.7%,nt
CCCn1cnnc1CNC(=O)CC1C(=O)NCCN1Cc1ccoc1 (configuration not stated),3.1%,2.0%,i,-0.8%,i
CCOC(=O)c1ccccc1NC(=O)CN1C(=O)NC(c2ccc(Cl)cc2)C2=C1COC2=O (configuration not stated),-12.3%,-3.9%,39.8µM*,?,i
CCCNC(=O)C1CCCCc2nnc(-c3ccccc3)n21 (configuration not stated),nt,i,i,1.4%,nt
CN1C[C@@H](NC(=O)c2cccs2)C[C@H]1c1nc(-c2ccc(F)cc2)no1,-29.9%[70.6 µM],-5.9%[88.5 µM],?,89.1µM*,i
Cc1cn2nc(C(=O)Nc3ccc4c(c3)OCO4)cc2c(N2CCCC2)n1,-17.3%,i,0.1%,-1.7%,?
Cc1ccc2oc([C@H]3CCN(Cc4ccc(C(=O)O)cc4)C3)nc2c1,2.2%[70.6 µM],-0.8%[88.5 µM],?,-6.7%[172 µM],70.8µM*
COc1cc2cc(CN3CCC(N(C)C)C3)c(-c3cccc(Cl)c3)nc2cc1OC (configuration not stated),-0.8%,-3.5%,?,?,?
CC(C)NC(=O)c1nc(-c2ccc(Cl)nc2)c2ccccn12,nt,-14.8%,35.5µM*,?,nt
SMILES,hNpr1 antagonist,GPT2 inhibitor,3T3 cytotox,HEK293 tox,FLuc inh
COc1cc(F)ccc1-c1cc2c(ccn2CC2CCN(C)CC2)c(N2CCOCC2)n1,-2.5%[70.6 µM],0.9%[88.5 µM],70.8µM*,100µM*,i
O=C(c1ccc2nnc(-c3cc(F)ccc3F)n2c1)N1CCN(c2ncccn2)CC1,nt,i,-28.8%,-11.0%,nt
CN(C)c1cccc(-c2cc3c(cn2)CN(Cc2cccnc2)CCN3)c1,-24.4%[70.6 µM],i,?,?,?
O=C(c1ccc(F)cc1)N1CCN(C(=O)c2nc3cccnc3n(Cc3ccccc3)c2=O)CC1,nt,-7.0%,-9.5%,-7.4%,nt
O=C(NCc1ccccc1)N1C[C@@H](CO)[C@@H]2Oc3c(F)cccc3[C@@H]21,nt,nt,-29.2%,?,nt
O=C(c1ccc2nnc(-c3cc[nH]c3)n2c1)N1CCOCC1,nt,i,-12.8%[138 µM],2.3%[172 µM],nt
CCOc1cc(C)c(CN2CCCC(O)(CN(C)C)C2)cc1C(C)C (configuration not stated),1.1%,i,39.8µM*,35.5µM*,i
COc1cccc(S(=O)(=O)N2CCCC(CN3CCOCC3)CC2)c1 (configuration not stated),-15.0%,i,-18.1%,?,i
CC(C)(C)C(=O)N1CCCC(C(=O)N2CCC(c3nc4ncccc4[nH]3)CC2)C1 (configuration not stated),nt,2.7%,-18.7%,-6.6%,nt
CCOC(=O)C1(C/C=C/c2ccccc2)CCCN(C(=O)C2CCOCC2)C1 (configuration not stated),-25.0%,1.2%,-7.5%,89.1µM*,i
COc1ccc(-c2[nH]nc3ncc(-c4ccc([S+](C)(=O)[O-])cc4)nc23)c(C)c1,-19.5%[70.6 µM],-36.4%[88.5 µM],?,56.2µM*,i
Cn1nc(C(=O)N2CCC(OCCOc3ccccc3)CC2)c2ccccc21,-0.6%,i,?,?,39.8µM*
Cc1nn(-c2ccccc2)c2c1C(C(C)C)N(C1CCN(C(=O)c3ccccc3)CC1)C2=O (configuration not stated),nt,nt,?,44.7µM*,nt
CN(C)C[C@@H]1CN(C)C[C@H]1NS(=O)(=O)c1ccc(Br)cc1,1.7%,?,-2.4%,-8.1%,i
O=C(NC1CCCc2c1[nH]c1ccc(F)cc21)c1n[nH]c2c1CCC2 (configuration not stated),-27.2%,-16.0%,35.5µM*,35.5µM*,i
O=C(NCCCN1CCCc2ccccc21)C1Cn2cccc2C(=O)N1Cc1ccccc1 (configuration not stated),-9.5%,-7.1%,?,?,i
